Reference: PubChem BioAssay AID1159580 (chemical genetic matrix, 2015)
Among all 5,500 compounds or so, about 2,000 (36%) were called active. Roughly 18% stayed inconclusive and do not appear here. Rule as the data show it: active = normalized growth mostly below about 0.91 (no sharp cut-off); inconclusive = no clear call, values can overlap the other calls; inactive = mostly above about 0.92. This is one part of the list.

Test: chemical genetic growth profiling, strain panel (AID 1159580);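 also: tested at 20 µM; growth read once vehicle control cultures reached saturation at 30 °C; 1 = growth at the plate median or of vehicle wells; lower values mean less growth of the strain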
Settings: S. cerevisiae deletion strains, growth OD
[1] = locus YAL013W, strain DEP1, hits give low values
[2] = locus YBR229C, strain ROT2, hits give low values
[3] = locus YDL101C, strain DUN1, hits give low values
[4] = locus YDR150W, strain NUM1, hits give low values
[5] = locus YEL061C, strain CIN8, hits give low values
[6] = locus YGR078C, strain PAC10, hits give low values
[7] = locus YHR030C, strain SLT2, hits give low values
[8] = locus YHR087W, strain rtc3, hits give low values
[9] = locus YJL187C, strain SWE1, hits give low values
[10] = locus YJR043C, strain POL32, hits give low values
[11] = locus YJR075W, strain HOC1, hits give low values
[12] = locus YKL190W, strain CNB1, hits give low values
[13] = locus YLR039C, strain RIC1, hits give low values
[14] = locus YLR058C, strain SHM2 (second series), hits give low values
[15] = locus YLR085C, strain ARP6, hits give low values
[16] = locus YLR262C, strain YPT6, hits give low values
[17] = locus YML094W, strain GIM5, hits give low values
[18] = locus YMR219W, strain ESC1, hits give low values
[19] = locus YMR307W, strain GAS1, hits give low values
[20] = locus YNL153C, strain GIM3, hits give low values
[21] = locus YNL298W, strain CLA4 (second series), hits give low values
[22] = locus YNL322C, strain KRE1, hits give low values
[23] = locus YNR030W, strain Alg12, hits give low values
[24] = locus YOL006C, strain TOP1, hits give low values
[25] = locus YPL055C, strain LGE1, hits give low values
[26] = locus YPL241C, strain CIN2, hits give low values
[27] = locus YPR135W, strain CTF4, hits give low values
[28] = locus YDL134C, strain PPH21, hits give low values
[29] = locus YMR263W, strain SAP30, hits give low values

Measured: normalized growth

O=C(O)c1ccc(N=Cc2ccc3c(c2)OCO3)cc1
inactive: [1] 1 | [2] 0.991 | [3] 0.983 | [4] 0.879 | [5] 1.01 | [6] 0.994 | [7] 0.999 | [8] 1 | [9] 0.985 | [10] 0.997 | [11] 0.979 | [12] 1 | [13] 0.991 | [14] 0.99 | [15] 1.05 | [16] 0.998 | [17] 1 | [18] 0.988 | [19] 1.02 | locus YNL128W, strain TEP1, hits give low values 1.04 | [20] 0.98 | [21] 1.04 | [22] 0.991 | [23] 1.01 | [24] 1.04 | [25] 0.984 | [26] 0.992 | [27] 0.997

O=C(O/N=C\c1ccc2c(c1)OCO2)c1ccccc1Br
inactive: [2] 0.949 | [3] 0.961 | [4] 0.872 | [8] 0.928 | [9] 0.964 | [10] 0.926 | [11] 0.935 | [14] 0.973 | [18] 0.959 | [20] 0.959 | [22] 0.95
active: [1] 0.907 | [28] 0.827 | [5] 0.844 | [6] 0.927 | [7] 0.315 | [13] 0.491 | [15] 0.465 | [16] 0.577 | [17] 0.815 | [29] 0.892 | [21] 0.826 | [23] 0.857 | [25] 0.728 | [26] 0.834 | [27] 0.591

Cc1cc(OCOc2ccc(Cl)c(C)c2)ccc1Cl
inactive: [1] 0.984 | [2] 0.988 | locus YCL061C, strain MRC1, hits give low values 1.03 | [3] 1.05 | [28] 0.995 | [4] 0.997 | [5] 0.992 | [6] 1.01 | locus YGR229C, strain SMI1, hits give low values 0.999 | [7] 0.814 | [8] 0.955 | [10] 1.03 | [11] 1.02 | [12] 0.966 | [13] 1.11 | [14] 0.989 | [15] 0.973 | [16] 0.99 | [17] 0.982 | [18] 0.991 | [29] 0.927 | [19] 0.834 | [20] 1.01 | [21] 1.04 | [22] 0.982 | [23] 0.97 | [24] 0.916 | [25] 0.975 | [26] 1 | [27] 0.999
